The values that follow come from PubChem BioAssay (Tox21).

The structures appear in SMILES notation. Values joined by “and” are separate entries in the source; they are usually repeats but may differ in a detail not shown here. Identical values can stand only once. Results filed as inconclusive are left out. Some structures have more than one record in an assay (separate samples or runs), and their calls can disagree. Active and inactive are the calls of the source. Unless noted, calls follow the shape of the dose curve; as a rule, active = well fitted curve in the direction sought with a large enough effect in the repeat runs; inconclusive = weak or mixed curves; inactive = no such curve, though single readings can be large; an effect the other way counts as inactive or inconclusive.

A short description of test [1]: qHTS assay for small molecule agonists of the p53 signaling pathway (AID 651631; calls by dose curve; also: nearly all actives have a fitted effect of over 15% in size). Summed up: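 Fluorescence intensity from cleaved LiveBLAzer B/G substrate (2 h, room temperature) served as the signal. Beforehand, HCT-116 reporter cells bearing p53 response elements were treated 16 h at 37 °C with DMSO-dissolved compounds.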
A general note: Quantitative high-throughput screening tests each substance at several concentrations.

A short description of test [2]: qHTS assay for small molecules that induce genotoxicity in human embryonic kidney cells expressing luciferase-tagged ATAD5 (AID 651632). Also: nearly all actives have a fitted effect of over 15% in size. Put shortly:
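DMSO vehicle served as the control. HEK293T reporter cells, 16 hr at 37C, then 30 min Amplite at room temperature; ATAD5 induction is measured as luciferase activity.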

A short description of test [3]: qHTS assay for small molecule agonists of the p53 signaling pathway - cell viability (AID 651633; calls by dose curve; also: nearly all actives have a fitted effect of over 30% in size; also: potency is read from the fitted curve at half-maximal effect). Summed up:
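Viability counter-read: CellTiter-Glo luminescence (30 min, room temperature) in the same p53RE-bla plates. These plates had been exposed to compounds for 16 h at 37 C.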

A short description of test [4]: qHTS assay for small molecules that induce genotoxicity in human embryonic kidney cells expressing luciferase-tagged ATAD5 - cell viability (AID 651634; calls by dose curve; also: nearly all actives have a fitted effect of over 25% in size). Put shortly: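 Here HEK293T cells with the ATAD5 luciferase reporter are incubated with test compounds for 15.5 hr, and cytotoxicity is then gauged by measuring protease activity in live cells using fluorescence.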

Test [5] is described as follows: qHTS assay for small molecule disruptors of the mitochondrial membrane potential - cell viability (AID 720634; calls by dose curve; also: nearly all actives have a fitted effect of over 20% in size; also: potency is read from the fitted curve at half-maximal effect). Put shortly: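 Viability of HepG2 cells is scored from ATP content by luminescence; cells are exposed to compound for 1 hr at 37 C and 5% CO2, then dosed with m-MPI dye before the CellTiter-Glo reagent.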
Test [6] in a line: qHTS assay for small molecule disruptors of the mitochondrial membrane potential (AID 720635). Also: potency is read from the fitted curve at half-maximal effect. Put shortly: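 Mitochondrial membrane potential tracked with Mito-MPS dye, red aggregates (ex 540/em 590 nm) against green monomers (ex 490/em 535 nm). Compound treatment 1 hr at 37C, dye 30 min in HepG2.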
Test [7] can be described thus: qHTS assay to test for compound auto fluorescence at 590 nm (red) in HepG2 cells (AID 720674). Put shortly:
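We screened compounds on adherent HepG2 cells, incubating them for an hour at 37 C in 5% CO2 before reading emission at 590 nm under 540 nm excitation; values reflect equivalence to Rose Bengal sodium fluorescence.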

A short description of test [8]: qHTS assay to test for compound auto fluorescence at 535 nm (green) in HepG2 cells (AID 720675).
Test [9] can be described thus: qHTS assay to test for compound auto fluorescence at 460 nm (blue) in HEK293 cells (AID 720678). Summed up:
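HEK293 cells (2,000/well, medium with 10% dialyzed FBS) attached 4-5 hr, then exposed to compound overnight at 37C, 5% CO2. Blue fluorescence read at 405/460 nm, with triamterene as reference fluorophore.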

Test [10] can be described thus: qHTS assay to test for compound auto fluorescence at 590 nm (red) in HEK293 cells (AID 720679). Summed up: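 HEK293 cells (2,000/well, 10% dialyzed FBS) attached 4-5 hr, then dosed with compound or DMSO and incubated overnight at 37C, 5% CO2. Red fluorescence read at 540/590 nm, Rose Bengal sodium as reference fluorophore.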
Test [11] in a line: qHTS assay to test for compound auto fluorescence at 535 nm (green) in HEK293 cells (AID 720680).
Test [12] is described as follows: qHTS assay to test for compound auto fluorescence at 460 nm (blue) in HEK293 cell free culture (AID 720681). Put shortly:
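Blue fluorescence (Ex 405/Em 460 nm, triamterene-equivalent) was read immediately after pin transfer of compound or DMSO into medium (DMEM, 10% FBS) without cells.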

Test [13] in a line: qHTS assay to test for compound auto fluorescence at 535 nm (green) in HEK293 cell free culture (AID 720682). Put shortly:
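Intrinsic compound fluorescence is measured in culture medium containing 10% FBS, with excitation at 485 nm and detection at 535 nm, referenced to fluorescein.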

Test [14] can be described thus: qHTS assay to test for compound auto fluorescence at 590 nm (red) in HepG2 cell free culture (AID 720684). Summed up: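 No cells present: MEM + 10% FBS only. Compound pinned in, red label read (540/590 nm). Activity = fluorescence equivalent to Rose Bengal sodium.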
Test [15] can be described thus: qHTS assay to test for compound auto fluorescence at 460 nm (blue) in HepG2 cell free culture (AID 720685). Put shortly: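 Cell-free plates of MEM plus 10% FBS received 23 nL compound or DMSO vehicle; blue-channel (405/460 nm) intensity scored against triamterene as reference fluorophore.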
The nature of test [16]: qHTS assay to test for compound auto fluorescence at 535 nm (green) in HepG2 cell free culture (AID 720686).
Test [17] is described as follows: qHTS assay to test for compound auto fluorescence at 460 nm (blue) in HepG2 cells (AID 720687). Summed up:
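Blue-channel autofluorescence (Ex/Em 405/460 nm, triamterene-equivalent) was measured after 1 hr compound exposure at 37 C, 5% CO2. Cells were HepG2, plated overnight at 37 C in MEM plus 10% FBS.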

The target in test [18] is Glucocorticoid receptor (Homo sapiens) (UniProt P04150). Nature of the test: qHTS assay to identify small molecule agonists of the glucocorticoid receptor (GR) signaling pathway (AID 720691; active = well fitted activation curve with a large enough effect in the signal ratio in the repeat runs, not every such curve was filed as active; the % refers to the signal ratio). Summed up: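 Compounds in DMSO, alongside positive controls, were added to GR-bla HeLa reporter cells and incubated 18 h at 37 C; GRE-driven beta-lactamase was detected by fluorescence after 2 h with FRET substrate at room temperature.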

For test [19] the target is unchanged. In words: qHTS assay to identify small molecule antagonists of the glucocorticoid receptor (GR) signaling pathway (AID 720692; active = well fitted inhibition curve with a large enough effect in the signal ratio in the repeat runs, not every such curve was filed as active; the % refers to the signal ratio). Put shortly:
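In a 1536-well cell format, compounds were added 4 h after seeding GR-bla HeLa cells, together with dexamethasone at 5 nM final; reporter activity was measured by FRET-substrate fluorescence following 18 h at 37 C.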

Chain of Glucocorticoid receptor (Homo sapiens) (P04150 whole entry, looked up): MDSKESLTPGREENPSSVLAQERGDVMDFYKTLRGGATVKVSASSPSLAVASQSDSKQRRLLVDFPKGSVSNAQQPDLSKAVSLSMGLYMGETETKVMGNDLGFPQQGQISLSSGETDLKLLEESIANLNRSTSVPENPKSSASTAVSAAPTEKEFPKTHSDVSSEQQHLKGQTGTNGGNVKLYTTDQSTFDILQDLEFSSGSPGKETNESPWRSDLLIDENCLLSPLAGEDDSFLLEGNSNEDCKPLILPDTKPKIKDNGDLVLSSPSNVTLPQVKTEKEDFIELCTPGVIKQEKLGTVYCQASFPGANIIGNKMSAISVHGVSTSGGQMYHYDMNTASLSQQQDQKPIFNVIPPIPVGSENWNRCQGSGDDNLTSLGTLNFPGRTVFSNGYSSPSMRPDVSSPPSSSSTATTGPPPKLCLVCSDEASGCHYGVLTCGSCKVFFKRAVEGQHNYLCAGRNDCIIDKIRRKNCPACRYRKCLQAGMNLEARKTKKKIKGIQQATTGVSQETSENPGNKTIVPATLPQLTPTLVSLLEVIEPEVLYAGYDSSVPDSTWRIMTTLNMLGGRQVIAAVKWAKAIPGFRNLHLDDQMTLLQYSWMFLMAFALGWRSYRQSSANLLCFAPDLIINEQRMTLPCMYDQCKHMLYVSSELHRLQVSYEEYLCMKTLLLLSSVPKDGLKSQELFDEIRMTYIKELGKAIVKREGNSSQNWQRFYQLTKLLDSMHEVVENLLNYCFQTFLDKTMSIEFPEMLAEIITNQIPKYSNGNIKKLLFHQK

For `CN(C)C(=O)C(c1ccccc1)c1ccccc1`, the Potency entry in [1], in test [2], in test [3], in test [4], in test [5] and in test [6] was “inactive” in each case. Further, the call in test [7], in test [8], in test [9], in test [10], in test [11] and in [12] was inactive. Further, the compound was classed as inactive in [13], in test [14], in [15], in test [16] and in [17].
Take `CC(C)c1cccc(C(C)C)c1O`: the Potency result in [1], in [2], in test [3], in [4] and in test [5] was “inactive” throughout. In test [6], the Potency is 54.3 µM (active) and 61.1 µM (active). For the same compound, the outcome in test [7], in test [8], in test [9], in test [10], in test [11] and in test [12] was inactive. In addition, the call in test [13], in test [14], in [15], in test [16] and in test [17] was inactive.
Turning to `COC(=O)Nc1cccc(OC(=O)Nc2cccc(C)c2)c1`, the Potency result in test [1], in test [2], in test [3], in test [4] and in [19] was “inactive” each time. Moreover, the Potency in test [5] was 7.7 µM (active); in test [6] it was 2.73 µM (active) and 3.86 µM (active). In addition, the compound was called inactive in test [7], in test [8], in test [9], in [10], in [11] and in [12]. The result in [13], in [14], in test [15], in [16], in [17] and in [18] was inactive.
For `CCOP(=S)(OCC)Oc1cc(C)nc(C(C)C)n1`, the Potency result in test [1], in test [2], in test [4] and in test [19] was “inactive” each time. In addition, the Potency entry was “inactive and 61.1 µM (active)” in test [3]; “inactive and 48.6 µM (active)” in test [5]; “inactive and 30.6 µM (active)” in test [6]. In addition, the compound was classed as inactive in test [7], in test [8], in test [9], in [10], in test [11] and in test [12]. Further, the compound was classed as inactive in [13], in [14], in [15], in test [16], in [17] and in test [18].
Regarding `O=C(O)C(Br)Br`, the Potency result in test [1], in test [2], in [3], in test [4], in test [5] and in test [6] was “inactive” in each case. Moreover, in test [19], the Potency entry was “inactive”. Moreover, the compound was classed as inactive in test [7], in [8], in test [9], in test [10], in test [11] and in test [12]. For the same compound, the outcome in [13], in test [14], in [15], in test [16], in test [17] and in [18] was inactive.
For the compound `CCOC(=O)CC(SP(=O)(OC)OC)C(=O)OCC` (centres undefined), the Potency result in test [1], in test [2], in test [3], in test [4], in test [5] and in [6] was “inactive” throughout. Besides, in [19], the Potency result is “inactive”. Also, the compound was called inactive in test [7], in test [8], in test [9], in test [10], in test [11] and in [12]. Moreover, the outcome in test [13], in [14], in test [15], in [16], in test [17] and in test [18] was inactive.
With `Cc1ccccc1N`, the Potency entry in test [1], in test [2], in test [3], in [4], in test [5] and in test [6] was “inactive” in each case. Besides, the compound was classed as inactive in [7], in [8], in [9], in [10], in test [11] and in test [12]. Besides, the result in [13], in test [14], in test [15], in test [16] and in [17] was inactive.
For `Cc1ccc(N)cc1`, the Potency entry in [1], in [2], in [3], in [4], in [5] and in [6] was “inactive” throughout. The compound was called inactive in test [7], in test [8], in [9], in [10], in test [11] and in test [12]. Moreover, the outcome in test [13], in [14], in test [15], in test [16] and in test [17] was inactive.
